Source: PubChem BioAssay
CHRM1 agonist – agonists of human M1 muscarinic receptor | actives 0.33% (n = 360,000) | P11229 | activation, % at 3 µM | CHO-K1 hM1, Fluo-8 calcium fluorescence, agonist mode; 0% DMSO, 100% acetylcholine EC100 | AID 588814;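 active means activation above the run's mean compound activation plus 3 SD, cut at about 16% in these data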;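 further: peak over basal fluorescence ratio within a 140 s kinetic read after compound addition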
Target sequence (P11229 whole entry, looked up): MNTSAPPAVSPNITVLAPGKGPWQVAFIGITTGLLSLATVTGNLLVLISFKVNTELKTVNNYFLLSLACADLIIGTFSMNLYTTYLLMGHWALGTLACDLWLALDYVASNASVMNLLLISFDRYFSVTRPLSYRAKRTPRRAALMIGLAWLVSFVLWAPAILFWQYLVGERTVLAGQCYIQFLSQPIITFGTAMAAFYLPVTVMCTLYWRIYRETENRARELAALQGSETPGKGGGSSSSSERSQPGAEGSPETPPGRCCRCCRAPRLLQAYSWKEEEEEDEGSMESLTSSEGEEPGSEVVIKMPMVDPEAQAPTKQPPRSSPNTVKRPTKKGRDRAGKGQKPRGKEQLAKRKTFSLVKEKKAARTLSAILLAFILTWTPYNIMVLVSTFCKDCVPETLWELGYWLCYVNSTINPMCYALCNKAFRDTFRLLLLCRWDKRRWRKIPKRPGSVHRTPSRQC
Myeloid diff MLP – myeloid differentiation induction; ER-HoxA9 myeloid progenitors, lysozyme-GFP differentiation, flow cytometry; calls only at 10 µM; actives 1% (n = 360,000);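 active means normalized GFP-positive differentiation at or above the plate's own cutoff, the solvent-only control mean plus 3 SD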;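 further: cells exposed to compound for four days before flow analysis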
SKN-1 block – blocks SKN-1 activity in C. elegans; C. elegans VP596 Pgst-4::GFP/RFP ratio, acrylamide-induced, 24 h; inhibition, % at 21.8 µM; actives 0.49% (n = 360,000);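 active means interference check ratio from 0.5 to 1.5 plus GFP to RFP signal ratio inhibition reaching or exceeding a fixed threshold, cut at about 30% in these data, passing the limit was not always enough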
M1 PAM – positive allosteric modulators of human M1 muscarinic receptor; activation, % at 3 µM; actives 0.088% (n = 360,000); CHO-K1 hM1, Fluo-8 calcium fluorescence, ACh EC20; 0% = ACh EC20, 100% = maximal ACh; P11229; in the data active means activation above about 19%, passing the limit was not always enough
CHRM1 antagonist – blocks human M1 muscarinic receptor. P11229. CHO-K1 hM1, Fluo-8 calcium fluorescence, ACh EC80 antagonist. inhibition, % at 3 µM. actives 1.3% (n = 360,000). AID 588852;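 active means percent inhibition above its own plate's cutoff, namely the mean of that plate's compound wells plus 3 SD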;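 further: peak over basal fluorescence ratio during 140 s after agonist addition; 0% = ACh EC80 plus DMSO and 100% = DMSO alone without agonist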
ATG4B inh – ATG4B (human) cysteine protease inhibition; inhibition, % at 8.33 µM; AID 504462; actives 0.51% (n = 340,000); ATG4B cleavage of LC3-PLA2, NBD-HPC fluorescence, 1 h; Q9Y4P1; in the data active means inhibition above about 40%
* = called active by the depositor; i = inactive; u = inconclusive; x = not tested or not shown; + = active, no number. The list is not random: actives were taken first. Their share in the collection is about 3.5%.

SMILES	CHRM1 agonist	Myeloid diff MLP	SKN-1 block	M1 PAM	CHRM1 antagonist	ATG4B inh
CC(C)Oc1cccc(C(=O)C2CCCN(C(=O)c3cncs3)C2)c1 (stereo not given)	-5	i	21	-16	39*	6
COc1ccccc1CN(C)C[C@H]1OCc2cnnn2CCCC(=O)N([C@@H](C)CO)C[C@@H]1C	-11	i	-14	-34	102*	x
CC(C)(C)C(=O)c1sc2nc(-c3cccs3)cc(C(F)(F)F)c2c1N	-4	+	-5	14	-7	4
CCCCNc1nc(NCc2ccccc2)nc2ccccc12	x	+	17	x	x	x
O=Cc1c(Sc2ccccc2)nc2ccccn2c1=O	-5	i	14	-1	1	-4
C[C@@H]1CCCCO[C@H](CN(C)Cc2ccc3c(c2)OCO3)[C@@H](C)CN([C@H](C)CO)C(=O)c2cc(NC(=O)c3ccccc3)ccc2O1	-11	i	-3	-2	4	x
Cc1cccc(OCC(=O)Nc2ccc(N3CCN(C(=O)c4ccccc4)CC3)cc2)c1C	1	i	-3	-12	27*	2
CC(C)[N+]1(C)[C@@H]2CC[C@@H]1CC(OC(=O)C(CO)c1ccccc1)C2 (stereo not given in full)	x	i	-21	x	x	2
COC(=O)c1ccc(OC(=O)CCN2c3ccccc3Sc3ccccc32)cc1	-4	i	-2	-6	7	3
Cc1ccc(CNC(=O)CN(C)S(=O)(=O)c2ccc(F)cc2)cc1	2	i	-13	18	-19	-9
CC(C)(C)OCC1CO1 (stereo not given)	-3	i	5	9	-6	0
CCC[C@@H](CN1CCC[C@H]1CN1C(N)=NC[C@@H]1Cc1ccccc1)N1C[C@@H](Cc2ccccc2)N(CCCC2CCCC2)C1=N	-10	i	9	-32	33	8
Cn1cccc1/C=C1\Cc2ccccc2C1=O	-7	i	17	4	-7	14
C=CCn1c(SCCOC)nc2c1c(=O)[nH]c(=O)n2C	-4	i	3	6	-10	-19
Fc1ccc(-c2cn3cc(C(F)(F)F)cc(Cl)c3n2)cc1	-6	i	35*	-1	-1	1
c1ccc(C[C@H]2CN=C(Nc3ccccc3)N2CC2CCCCC2)cc1	-8	+	-5	11	-9	7
N#C/C(=C/c1ccc(N2CCCCC2)o1)C(=O)Nc1ccc2ccccc2c1	240*	i	32	-32	87*	-10
COc1cccc(/C=C/c2ccc3cccc(O)c3n2)c1	-6	i	17	3	-4	-2
CC[C@H](C)[C@H]1CNC(=S)N1CC1CCN(CCCCc2ccccc2)CC1	-11	i	6	-31	71*	x
CCOC(=O)C1=C(C)N(C)C(C)=C(C(=O)OCC)C1c1ccc(C(=O)OC)cc1	-4	i	8	-22	53*	-7
CN(C)c1ccc(/C=C/c2nnnn2-c2ccccc2)cc1	-5	i	2	-5	10	13
COc1cccc(CNc2nc3cc(-c4ccccc4C)sc3c(=O)n2C)c1OC	-6	i	35	0	-2	x
O=C1NC[C@H](c2ccccc2)OC(=O)[C@H](Cc2ccc(F)cc2)CC/C=C/C[C@@H]1CC(=O)N(CCO)Cc1ccccc1	-7	+	-8	-8	17	-16
O=c1cc(-c2ccccc2F)nc(-c2ccccc2F)o1	-3	i	12	1	-3	-1
CCOC(=O)C1(C)CCCCN1C(=O)c1cccnc1 (stereo not given)	3	i	-11	27*	-33	x
SMILES	CHRM1 agonist	Myeloid diff MLP	SKN-1 block	M1 PAM	CHRM1 antagonist	ATG4B inh
Cc1ccc(C(C)NC(=O)/C(C#N)=C\c2c(C)[nH]c3ccccc23)cc1 (stereo not given)	21*	i	9	0	12	1
Cc1ccc(CN2CCC(Oc3cccc(C(=O)NCc4cccnc4)c3)CC2)o1	-4	+	4	-4	-1	8
O=c1c(-c2nc3ccccc3s2)cccn1Cc1ccccc1	-5	+	-1	0	-7	-1
CC(=O)Nc1ccc(SCC(=O)Nc2ccc(Cl)cn2)cc1	-7	i	16	10	-11	0
CCN(CC)c1ccc(N=Cc2ccccc2[N+](=O)[O-])cc1	-8	i	10	0	-2	55*
Cc1ccc(C)c(-n2c(CNC(=O)c3ccco3)nnc2SCC(=O)N2CCc3ccccc32)c1	-7	i	39*	0	-29	-9
O=c1[nH]c2ccccc2nc1/C=C/c1ccc(O)cc1	1	+	7	6	5	-7
O=C(Nc1ccc2c(c1)CN(C(=O)Nc1ccc(F)cc1)CC2)c1ccccn1	2	i	38*	-14	12	x
COc1ccc(N(C)S(=O)(=O)c2cccc(C(=O)Nc3ccc4c(c3)OCCO4)c2)cc1	-1	i	-10	-2	12	-1
OCC(O)C1OC(Oc2ccccc2)C(O)C(O)C1O (stereo not given)	-2	i	-3	1	0	-5
O=c1[nH]cc(COCC(F)CCl)c(=O)[nH]1 (stereo not given)	-4	i	-8	-2	2	-6
CCCCCCCCn1c2c(c(=N)c3ccccc31)CCC2	-6	u	-2	-27	47*	-2
COCCNc1nc(NCc2ccccc2OC)c2sccc2n1	-3	i	1	-1	-5	x
CCn1c(CNC(=O)c2cc(OC)c(OC)c(OC)c2)cc2ccccc21	0	i	-2	-9	10	-6
O=C(NCC(F)(F)F)c1ccc2sc([C@H]3C[C@H](O)[C@@H](CO)O3)nc2c1	-2	i	-17	7	-12	x
CN(CC(O)COc1ccc(OCC(O)CN(C)C2CCCCC2)cc1)C1CCCCC1 (stereo not given)	-5	i	-33	6	-15	4
O=C(CSc1nc2c(c(=O)[nH]1)CCC2)Nc1ccccc1Cl	-2	i	17	10	-15	1
COc1ccc(CCC(=O)NC(C)C)cc1	-3	+	3	5	0	-1
COc1cccc(C(=O)C2CCCN(Cc3cccn3-c3ccccn3)C2)c1 (stereo not given)	-14	i	9	-14	-3	13
